About 83,000 compounds went through this panel and 20% of them were active in at least one assay; those are over-represented in the sample as a whole.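 Each cell line was grown in a 96-well plate and treated with one concentration of compound for 48 hours. Values below 10 were considered active.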 A number with no mark means an inactive call. The source made the active and inactive calls.

In PubChem BioAssay (NCI) one finds growth data, which are given here for 28 compounds.

What all share (assay): NCI-60 one-dose screen, 48 h (100 = growth as untreated, 0 = no growth, -100 = all killed)
Details in all cases: 10 µM

In assay [1] the test system is SR leukemia.
Assay [2] concerns OVCAR-8 ovarian.
Assay [3] relates to OVCAR-5 ovarian.
In assay [4] the test system is OVCAR-4 ovarian.
Assay [5] concerns SK-OV-3 ovarian.
Assay [6] deals with IGROV1 ovarian.
Assay [7] deals with OVCAR-3 ovarian.
The test system of assay [8] is HS 578T breast.
Assay [9] deals with NCI/ADR-RES ovarian.

Regarding `O=C(CCCNC(=O)c1nc(-c2ccccc2)n(-c2ccccc2)n1)NO`, the growth in assay [1] was 106%; in [2], 96.9%; in assay [3] it was 118%; in assay [4] it was 118%; in assay [5], 97%; in [6], 101%. In addition, the results for the growth in [7], in [8] and in [9] were 108%, 105% and 109%, respectively.

Turning to `c1cnc2[nH]cc(-c3nc(-c4ccsc4)cs3)c2c1`, the growth is 87.7% in [1]; 96.9% in assay [2]; 111% in assay [3]; 93% in assay [4]; 92.8% in assay [5]; 70.8% in [6]. In addition, the growth in [7] is 84.2%; in assay [8] it was 87.5%; in assay [9] it was 101%.

For `COc1cc2c3c(n(C4CCNCC4)c(=O)c2cc1OC)-c1cc2c(cc1C3=O)OCO2`, the growth in assay [1] was -24.4% (active); in assay [2] it was -43.1% (active); in [3] it was -66.8% (active); in [4] it was -23.4% (active); in assay [5] it was -42.2% (active); in assay [6] it was -57.1% (active). For the same compound, the growth in [7] is -88.9% (active); in assay [8] it was -48.5% (active); in assay [9], -39.8% (active).

For `COc1cc2c3c(n(C4CCN(C)CC4)c(=O)c2cc1OC)-c1cc2c(cc1C3=O)OCO2`, the growth in [1] is 7.92% (active); in [2] it was 19.4%; in assay [3], 138%; in [4], 84.9%; in assay [5] it was 48.7%; in assay [6] it was 66.9%. Besides, the growth was -72% (active) in assay [7], 109% in [8] and 64% in assay [9].

`COc1ccc2nc(Cl)c(Cn3nnc(Cc4ccccc4)n3)cc2c1`: the growth in [1] was 22.9%; in assay [2], 40.5%; in [3], 82.8%; in assay [4], 19.7%; in assay [5] it was 49.4%; in assay [6], 43.2%. Also, the growth in [7] is 49.8%; in [8] it was 68.9%; in assay [9], 20.1%.

Regarding `C=CCn1c(SCC(=O)Nc2ccc(C(=O)/C=C/c3ccc(Cl)cc3)cc2)nnc1-c1cc(-c2ccccc2)nc2ccccc12`, the growth in [1] is 6.5% (active); in assay [2] it was 26.4%; in assay [3] it was 90.4%; in assay [4], 44.1%; in [5], 100%; in assay [6] it was -62% (active). For the same compound, the figures for the growth in assay [7], in [8] and in assay [9] were 63.7%, 86.3% and 78.9%, respectively.

Regarding `Nc1ccc(/C=N/Nc2ccnc3c(O)cccc23)c2cccnc12`, the growth in assay [1] is 2.19% (active); in assay [2] it was 14.4%; in assay [3] it was 107%; in assay [4], 30.5%; in assay [5], 85.7%; in assay [6] it was 60.2%. The results for the growth in [7], in [8] and in [9] were 20%, 63.9% and 30.6%, respectively.

Consider `CCn1c(SCc2ccc(C)cc2)nnc1-c1nn(-c2ccc(Cl)cc2Cl)c(-c2ccc(Cl)cc2)c1C`, for which the growth is 6.14% (active) in assay [1]; 12.9% in assay [2]; 26.8% in assay [3]; 16.9% in assay [4]; -7.12% (active) in [5]; 30.8% in assay [6]. Besides, the values for the growth in assay [7], in [8] and in assay [9] were 15.8%, 38.4% and 52.1%, respectively.

As for `N#Cc1c(-c2ccc(Cl)cc2)n(O)c2ccccc12`, the growth in [1] was 9.6% (active); in assay [2], 26.1%; in assay [3], 66%; in assay [4], 26.5%; in [5], 12.9%; in assay [6], 4.22% (active). Also, the values for the growth in [7], in assay [8] and in [9] were 4.13% (active), -21.6% (active) and 2.73% (active), respectively.

Consider `CNS(=O)(=O)Oc1ccc(-c2sc3cc(OS(=O)(=O)NC)ccc3c2C(=O)c2ccc(OCCN3CCCCC3)cc2)cc1`, for which the growth in [1] is 27%; in assay [2], 86.6%; in assay [3], 88.3%; in assay [4] it was 69.8%; in [5] it was 76.1%; in [6] it was 85.6%. The growth was 83.6% in assay [7], 58.9% in assay [8] and 71.4% in assay [9].

For the compound `CCOC(=O)c1cc(C(=O)c2ccc(Cl)cc2)n2ccc(-c3cc[n+](CC(=O)c4ccc(OC)cc4)cc3)cc12`, the growth was -27.2% (active) in assay [1]; 76.7% in assay [2]; 112% in assay [3]; 29.7% in assay [4]; 91.1% in assay [5]; 93.2% in assay [6]. In addition, the growth in assay [7] is 37.4%; in assay [8], 83.2%; in assay [9], 88.8%.

Turning to `O=C1NC(=O)c2c(CCCSc3nc4ccccc4c(=O)n3CCc3ccccc3)cccc21`, the growth is 66.6% in [1]; 83.7% in assay [2]; 102% in assay [3]; 60.7% in [4]; 86.2% in assay [5]; 97.4% in assay [6]. Moreover, the growth in [7] was 115%; in [8] it was 74.1%; in assay [9] it was 79.8%.

As to `C[n+]1c2ccccc2nc2ccccc21`, the growth in assay [1] was 25.9%; in assay [2], 10.3%; in assay [3], 42.1%; in [4], 21.9%; in [5], 52%; in assay [6], 11%. For the same compound, the results for the growth in assay [7], in [8] and in assay [9] were 4.06% (active), -12.1% (active) and 8.6% (active), respectively.

As for `COc1cc(/C=C2\CCCC3C2=Nc2ccccc2NC3c2cc(OC)c(OC)c(OC)c2)cc(OC)c1OC` (configuration not stated), the growth was 2.76% (active) in assay [1]; 18.7% in [2]; 16.5% in [3]; 33.5% in assay [4]; 45.4% in [5]; -21% (active) in [6]. Also, the growth in assay [7] was -7.11% (active); in assay [8], 53.2%; in [9], 5.96% (active).

As for `COc1ccccc1-n1c(-c2csc(NC(C)=O)n2)n[nH]c1=S`, the growth in [1] was 82.8%; in assay [2] it was 104%; in [3], 119%; in assay [4], 103%; in assay [5] it was 103%; in [6] it was 97.8%. Also, the growth was 117% in [7], 105% in [8] and 96.2% in assay [9].

Turning to `COc1cc2ncnc(NC3CCC(O)CC3)c2cc1OC` (configuration not stated), the growth is 77.4% in assay [1]; 97.4% in assay [2]; 92.1% in [3]; 103% in [4]; 109% in assay [5]; 97.1% in [6]. Also, the growth in [7] was 111%; in assay [8], 95.5%; in assay [9], 100%.

For the compound `CC(C)(C)OC(=O)N1CCc2c(sc3ncnc(N/N=C/c4ccccc4Br)c23)C1`, the growth in assay [1] was 39.4%; in assay [2], 71.6%; in assay [3], 78.3%; in [4], 72.9%; in [5], 114%; in assay [6], 68.6%. For the same compound, the growth was 62.9% in [7], 98.7% in assay [8] and 71.6% in assay [9].

As to `C/C(=C/CCC(C)[C@@H]1CC[C@]2(C)C3=C(CC[C@@]12C)[C@@]1(C)CCC(=O)C(C)(C)[C@@H]1CC3)C(=O)O` (some centres not stated), the growth is -27.8% (active) in [1]; -21.9% (active) in [2]; -75.6% (active) in assay [3]; -70.2% (active) in [4]; -97.5% (active) in [5]; -87% (active) in assay [6]. Besides, the values for the growth in assay [7], in [8] and in assay [9] were -96% (active), -37.3% (active) and -52.8% (active), respectively.

Turning to `Clc1nc2ccccc2cc1Cn1nnc(Cc2ccccc2)n1`, the growth is 37% in assay [1]; 71.6% in assay [2]; 104% in assay [3]; 29.7% in [4]; 57.4% in assay [5]; 50.9% in [6]. Further, the growth in assay [7] was 59.5%; in [8] it was 76.6%; in assay [9], 52.1%.

Consider `CCCN1CN2C(=O)N3CN(CCC)CN4C(=S)N(C1)C2C34` (configuration not stated), for which the growth is 79.3% in [1]; 108% in assay [2]; 95.2% in assay [3]; 103% in [4]; 86.1% in assay [5]; 99.3% in assay [6]. Further, the growth in [7] was 103%; in assay [8], 113%; in assay [9], 103%.

Take `N#Cc1c(-c2ccc(Cl)cc2)cc(-c2cc(O)ccc2O)nc1N`: the growth in assay [1] was 21.7%; in assay [2], 1.52% (active); in assay [3], 86.6%; in [4], 22.9%; in [5] it was 45.2%; in [6] it was 7.29% (active). For the same compound, the growth is -17.2% (active) in assay [7], 27.6% in assay [8] and 65.3% in [9].

`COc1cc2c3c(n([C@@H]4CCOC4)c(=O)c2cc1OC)-c1cc2c(cc1C3=O)OCO2`: the growth in assay [1] is 15.1%; in [2], 36.7%; in [3], 77%; in [4], 72.2%; in assay [5], 24.7%; in assay [6], 67.8%. Further, the growth in [7] is 52.3%; in assay [8] it was 109%; in [9], 30.1%.

In the case of `COc1ccc(-c2nn(-c3cccc(Cl)c3)cc2-c2nc(N)[nH]c(=O)c2C#N)cc1`, the growth in assay [1] is 19.3%; in assay [2], 96.4%; in assay [3], 94.3%; in assay [4] it was 85.7%; in assay [5], 90%; in [6], 61%. The growth was 106% in assay [7], 76.6% in assay [8] and 66.3% in assay [9].

`Nc1ccccc1NC(=O)c1ccc(CCCC(=O)Nc2ccc(C3CC3N)cc2)cc1` (configuration not stated): the growth in assay [1] was 31.5%; in [2] it was 17.3%; in [3], 33.1%; in assay [4], 49.7%; in assay [5], 32.4%; in assay [6], 44.3%. Also, the values for the growth in [7], in assay [8] and in [9] were 25.4%, 36.7% and 98.6%, respectively.

Regarding `O=S(=O)(NCCCNc1nccc(-c2cn(-c3ccccc3)nc2-c2ccc(Cl)c(O)c2)n1)c1ccccc1`, the growth in [1] was 42%; in [2], 59.5%; in [3], 118%; in assay [4], 71.1%; in assay [5], 83.8%; in assay [6] it was 73.5%. Besides, the growth in assay [7] was 66.8%; in [8], 67.3%; in assay [9] it was 33.3%.

On to `CC[C@@H](C(=O)[C@H](C)[C@H](O)[C@@H](C)[C@H]1O[C@H]([C@@H](CC)C(=O)N(CC)CC)CC[C@H]1C)C1O[C@]2(C=C[C@@H](O)[C@]3(CC[C@@](C)([C@H]4CC[C@](O)(CC)[C@H](C)O4)O3)O2)[C@H](C)C[C@@H]1C` (some centres not stated), for which the growth in assay [1] was 55.5%; in [2], 25.4%; in assay [3], 32%; in assay [4], 28.2%; in assay [5], 20.8%; in assay [6] it was 19.8%. Also, the values for the growth in [7], in assay [8] and in [9] were 14.3%, 24.1% and 5.44% (active), respectively.

Take `CCOC(=O)c1sc2ncnc(Nc3ccc4c(cnn4C(=O)Nc4ccc(C)c(Cl)c4)c3)c2c1C`: the growth is 79.2% in assay [1]; 102% in [2]; 110% in assay [3]; 115% in [4]; 97.3% in [5]; 97.9% in [6]. For the same compound, the growth in assay [7] was 117%; in assay [8], 112%; in assay [9] it was 105%.

Regarding `CCCCCCCCCCCCCCCCCC[n+]1ccc2c(C)c3c(c(C)c2c1)c1cc(O)ccc1n3CC`, the growth is 12.2% in assay [1]; 7.3% (active) in assay [2]; 42.5% in assay [3]; 18.2% in assay [4]; 22.2% in assay [5]; 6.43% (active) in assay [6]. Moreover, the growth is 4.31% (active) in assay [7], 9.04% (active) in assay [8] and 72.3% in [9].
